Data from PubChem BioAssay AID463208 (Broad Institute, 2010).
Calls of active or inactive are those of the source.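 How the source made its calls: active means AC50 at most tenfold above the top tested concentration; inconclusive means flat fit with 30 to 70% activity, or a poor fit; inactive means AC50 over tenfold above the top dose.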

Assay: inhibition of yeast nuclear histone deacetylase activity – cell lysate, fluorescence, yeast nuclear extract, mechanism study for Sdo1 growth activator project, dose response (AID 463208)
Conditions: yeast nuclear extract HDAC activity, fluorogenic substrate

AC50, inactive:
Cc1ccc(Cn2c(Sc3ncccn3)nc3c2c(=O)[nH]c(=O)n3C)cc1 > 50 µM
CC(C)C(C(=O)Nc1cccnc1)N1C(=O)c2ccccc2C1=O (configuration not stated) > 50 µM
Cn1c(=O)[nH]c(=O)c2c1nc(Sc1nc3ccccc3[nH]1)n2Cc1ccccc1 > 50 µM
O=C(CCSc1nc(-c2ccco2)cc(C(F)(F)F)n1)NCCc1cccs1 > 50 µM
Cc1c(/C=N/NC(=O)c2ccc(F)cc2)cnn1C > 50 µM
CC(=O)N(C1=C(Cl)C(=O)c2ccccc2C1=O)C1CCCCC1 > 50 µM
COc1cc(/C=N/NC(=O)CCC(=O)NCc2ccccc2)cc(OC)c1OC > 50 µM
O=C(C(c1ccccc1)c1ccccc1)N(Cc1cccs1)C1CCS(=O)(=O)C1 (configuration not stated) > 50 µM
CSCC[C@H](NC(=O)OC(C)(C)C)c1nnc(SCC(N)=O)o1 > 50 µM
CC(=O)N(c1ccccc1)C1C(=O)C(=O)c2ccccc2C1=O (configuration not stated) > 50 µM
CC(=O)N(C1CCCCC1)C1C(=O)C(=O)c2ccccc2C1=O (configuration not stated) > 50 µM
Cc1ccc2c(CC(=O)NNC(=O)c3ccccc3)coc2c1 > 50 µM
Cc1ccc(NC(=O)c2ccc(NCC3CCCO3)c([N+](=O)[O-])c2)cc1 (configuration not stated) > 50 µM
Cc1nn(-c2ccccc2)c(C)c1NC(=O)c1cccs1 > 50 µM
Cc1sc(NC(=O)c2ccnn2C)c(C#N)c1-c1ccccc1 > 50 µM
O=C(C(c1ccccc1)c1ccccc1)N(Cc1ccco1)C1CCS(=O)(=O)C1 (configuration not stated) > 50 µM
CCOC(=O)/C=C1\SCC(=O)N1CC(=O)NC1CCCCC1 > 50 µM
O=C(CSc1nc(-c2cccs2)cc(C(F)(F)F)n1)NCc1ccco1 > 50 µM
Cc1ccc(Cn2c(Sc3nccc(C)n3)nc3c2c(=O)[nH]c(=O)n3C)cc1 > 50 µM
COc1ccc(-c2c(C)sc(NC(=O)c3ccnn3C)c2C#N)cc1 > 50 µM
O=C(COC(=O)Cc1ccsc1)Nc1ccccc1 > 50 µM
CC(C(=O)Nc1cccnc1)N1C(=O)c2ccccc2C1=O (configuration not stated) > 50 µM
